# According to PubChem BioAssay (NCI):
# The panel holds about 83,000 compounds, 20% with a hit somewhere; the sample as a whole holds those more often.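 Compound tested at a single concentration for 48 hours in 96-well plates; a percent growth value below 10 was scored as active.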 A number with no mark means an inactive call. Activity calls are given as the source filed them.
# Tests used:
# Test in all cases: NCI-60 one-dose screen, 48 h (100 = growth as untreated, 0 = no growth, -100 = all killed)
# Settings in all cases: 10 µM unless noted
# EKVX NSCLC = tested on: EKVX NSCLC
# SN12C renal = tested on: SN12C renal
# UO-31 renal = tested on: UO-31 renal
# TK-10 renal = tested on: TK-10 renal
# ACHN renal = tested on: ACHN renal
# CAKI-1 renal = tested on: CAKI-1 renal
# A498 renal = tested on: A498 renal
# CCRF-CEM leukemia = tested on: CCRF-CEM leukemia
# MOLT-4 leukemia = tested on: MOLT-4 leukemia
# SR leukemia = tested on: SR leukemia
# RPMI-8226 leukemia = tested on: RPMI-8226 leukemia
# OVCAR-8 ovarian = tested on: OVCAR-8 ovarian
# OVCAR-5 ovarian = tested on: OVCAR-5 ovarian
# OVCAR-4 ovarian = tested on: OVCAR-4 ovarian
# SK-OV-3 ovarian = tested on: SK-OV-3 ovarian
# IGROV1 ovarian = tested on: IGROV1 ovarian
# OVCAR-3 ovarian = tested on: OVCAR-3 ovarian
# HS 578T breast = tested on: HS 578T breast
# NCI/ADR-RES ovarian = tested on: NCI/ADR-RES ovarian
# SK-MEL-2 melanoma = tested on: SK-MEL-2 melanoma
Compound,growth (EKVX NSCLC),growth (SN12C renal),growth (UO-31 renal),growth (TK-10 renal),growth (ACHN renal) [%],growth (CAKI-1 renal) [%],growth (A498 renal),growth (CCRF-CEM leukemia),growth (MOLT-4 leukemia),growth (SR leukemia),growth (RPMI-8226 leukemia),growth (OVCAR-8 ovarian),growth (OVCAR-5 ovarian),growth (OVCAR-4 ovarian) [%],growth (SK-OV-3 ovarian),growth (IGROV1 ovarian),growth (OVCAR-3 ovarian),growth (HS 578T breast),growth (NCI/ADR-RES ovarian),growth (SK-MEL-2 melanoma) [%]
Nc1cccc2cccc(O)c12,94.6%,91%,52.8%,83.7%,80,101,97.9%,52.8%,83%,58.5%,85.5%,86.7%,103%,83.1,100%,76%,87.1%,82.1%,95.5%,
NC(=O)OCCO,,105%,87.7%,98.8%,113,99.6,,99.5%,97.7%,94.5%,104%,104%,107%,109,105%,108%,102%,99.2%,105%,100
O=Cc1ccc(F)cc1,,98%,82%,113%,95.6,88.4,103%,,110%,111%,105%,103%,102%,106,109%,95.2%,111%,,107%,129
CCOC(=O)CO,95.6%,104%,72.8%,109%,109,96.5,97%,102%,86.4%,95%,110%,109%,105%,111,109%,105%,125%,109%,109%,
CC(C)=CCC[C@@H](C)[C@H]1CC[C@@]2(C)C3=C(CC[C@]12C)[C@@]1(C)CC[C@H](O)C(C)(C)[C@@H]1CC3,,102%,111%,112%,101,99.1,114%,,,93.4%,102%,102%,107%,105,108%,115%,122%,,110%,118
Cc1cccc2ccccc12,,100%,86.8%,103%,99.7,91.6,,102%,,,101%,100%,104%,108,103%,112%,110%,107%,99.6%,106
O=C(Nc1ccccc1)c1ccco1,,109%,86.1%,98.9%,107,95.9,,107%,93.5%,100%,105%,101%,110%,100,103%,,114%,103%,107%,99.1
Clc1cccc(Cl)c1C1CSc2ccccc2N=C1c1ccccc1 (centres undefined),,75.5%,55.3%,117%,76.8,,124%,-12.9% (active),20.1%,-14% (active),-14.8% (active),,101%,73,96.5%,91.8%,69.6%,88.1%,73.3%,90.2
C=CCC(OC(C)=O)c1ccc(C(C)C)cc1 (centres undefined),113%,104%,84.9%,96.4%,108,121,87.3%,102%,105%,116%,108%,105%,109%,113,115%,123%,162%,109%,107%,
ON1CCCC1,,102%,95.5%,94%,109,92.9,97.5%,,81%,90.3%,88.2%,103%,103%,107,102%,108%,112%,,102%,106
O=C(CC(CC(=O)c1ccccc1)c1ccccn1)c1ccccc1,,92.6%,68.6%,123%,97.8,,94.2%,103%,102%,,96.8%,101%,105%,105,104%,96.8%,106%,84.8%,97.4%,106
Cc1ccc(OC(=O)c2ccccc2)cc1,122%,109%,97.2%,98.1%,117,114,95.6%,108%,104%,102%,113%,101%,100%,114,107%,132%,115%,141%,113%,
Cn1/c(=N\N=C\c2ccccc2OCCO)sc2ccccc21,,102%,57.2%,109%,92.5,88.9,,93.3%,62.7%,89%,81%,100%,104%,106,104%,70.2%,95.2%,99.8%,109%,104
FC(F)(F)c1cc(NC2=NCCN=C(Nc3cc(C(F)(F)F)cc(C(F)(F)F)c3)SS2)cc(C(F)(F)F)c1,,47.2%,35.1%,58.4%,43.5,48.1,58%,28.8%,51.2%,1.94% (active),6.78% (active),48.6%,102%,65.8,79.5%,49.7%,25.8%,79.3%,59.6%,
O=C(O)Cc1cccc2ccccc12,101%,121%,93.6%,102%,103,94.6,106%,,9.03% (active),94.5%,104%,110%,102%,122,103%,112%,111%,,100%,
O=C(O)c1cccc(-n2ncc(Cl)c(Cl)c2=O)c1,,100%,107%,154%,106,98.6,113%,98.3%,96.5%,102%,93.8%,107%,106%,91.1,106%,130%,118%,98.3%,110%,
COC(=O)Cc1cc(COC(C)=O)ccc1C,119%,114%,81.3%,88.5%,103,116,95.4%,96.1%,98.4%,75.4%,110%,108%,103%,114,125%,,109%,112%,107%,
Cc1nc(O)cc(=O)[nH]1,108%,109%,72.8%,107%,107,109,,106%,103%,114%,114%,105%,110%,114,121%,106%,115%,91.4%,108%,
O=C(CCl)Nc1ccccc1SCc1cc(Cl)cc2c1OCOC2,,91.3%,75.7%,126%,85.5,35,,-27.5% (active),50.7%,,94%,75.4%,101%,47.7,80.8%,-43% (active),26.1%,102%,101%,

Compound,growth (EKVX NSCLC),growth (SN12C renal),growth (UO-31 renal),growth (TK-10 renal),growth (ACHN renal) [%],growth (CAKI-1 renal) [%],growth (A498 renal),growth (CCRF-CEM leukemia),growth (MOLT-4 leukemia),growth (SR leukemia),growth (RPMI-8226 leukemia),growth (OVCAR-8 ovarian),growth (OVCAR-5 ovarian),growth (OVCAR-4 ovarian) [%],growth (SK-OV-3 ovarian),growth (IGROV1 ovarian),growth (OVCAR-3 ovarian),growth (HS 578T breast),growth (NCI/ADR-RES ovarian),growth (SK-MEL-2 melanoma) [%]
COc1cc(OC)c(NC(=O)C(Sc2nc(C)cc(C)c2C#N)c2ccccc2)cc1Cl (centres undefined),,98.5%,102%,96.3%,85.8,94.6,,99.4%,90.9%,98.4%,119%,88.6%,106%,105,85.3%,,113%,86.7%,96.9%,
CC(=O)NCNC(C)=O,,109%,105%,115%,100,102,113%,93.3%,87.9%,85.3%,97%,98%,105%,110,113%,,120%,111%,111%,
Cc1cccnc1NC1OC(=O)c2ccccc21 (centres undefined),,105%,85.8%,97%,103,99.5,94.7%,104%,99.3%,93.8%,106%,107%,106%,117,94.6%,101%,107%,138%,103%,
C#CCSc1nnnn1-c1ccccc1,,88%,91.1%,80.4%,70.2,78.5,40%,83.9%,87.9%,86.9%,72.4%,80.9%,92%,92.6,104%,92.8%,79.1%,102%,86.7%,
CCOc1ccc(C(=O)NCC(C)C)cc1,106%,99.9%,93.5%,97.8%,107,101,92.1%,103%,100%,102%,105%,105%,105%,97.2,99.7%,,109%,107%,111%,
CCCCCCCCNC(=O)C(C)C,99.9%,95.8%,99.1%,98.5%,108,99.1,81.5%,102%,107%,102%,99.1%,109%,97.9%,96.9,105%,,109%,97.1%,117%,
Cc1ccc(NC(=O)c2ccccc2Cl)cc1,105%,101%,97%,115%,103,107,79.2%,85%,87.8%,92.3%,94.8%,115%,99.1%,107,124%,,122%,103%,111%,
CC(CCC#N)(CCC#N)C(=O)c1ccccc1,115%,102%,77.1%,106%,114,112,89.9%,93.3%,,104%,101%,105%,109%,90,115%,125%,123%,97.8%,106%,
Oc1ccc(N=Cc2ccc(OCc3ccccc3)cc2)cc1,,101%,79.9%,99.3%,99.7,98.1,75.8%,82.4%,97.1%,97.4%,96.7%,96.3%,111%,95.2,112%,108%,103%,104%,95.6%,
S=c1nc(-c2ccccn2)c(-c2ccccn2)n[nH]1,,118%,81.1%,98.6%,109,110,119%,97.2%,87.7%,99.2%,112%,103%,111%,108,112%,103%,107%,105%,102%,
COc1ccc(/C=N/NC(=O)COCC(=O)N/N=C/c2ccc(OC)cc2)cc1,,99%,92.5%,115%,97.2,98.8,85.6%,86.8%,98.3%,,101%,104%,108%,90.5,108%,110%,108%,114%,112%,
N#CC1(O)CCCCC1,101%,110%,85.6%,102%,106,92.5,87.9%,,102%,91.6%,105%,94.3%,98.2%,126,93.6%,101%,104%,,94%,
Clc1cccc(Cl)c1CSc1nc2ccccc2n2cccc12,,102%,71.8%,103%,97.3,70.5,115%,100%,92.9%,71.9%,96.1%,104%,106%,70.4,88.6%,,92.5%,113%,101%,
NC(=S)c1c(N)n(C2OC(CO)C(O)C2O)c2ncnc(N)c12 (centres undefined),-27.4% (active),15%,-40% (active),-4.54% (active),11.3,,-55.6% (active),-48.9% (active),,,,-10.3% (active),3.64% (active),14.5,5.93% (active),-61.2% (active),-54.1% (active),-20.1% (active),-1.77% (active),
C[n+]1cc2cc3c(cc2c2ccccc21)OCO3,,9.45% (active),72%,92.8%,106,102,72.8%,57.5%,12.4%,15.6%,40.3%,77.9%,74%,52.3,46%,84.1%,51.5%,42.1%,106%,
O=C1NCC2CCCC1C2 (centres undefined),118%,101%,92.7%,101%,111,,133%,104%,103%,110%,118%,99.3%,107%,103,110%,107%,114%,,106%,
NC(=S)N/N=C/c1ccc(Cl)cc1,,128%,94.8%,106%,108,,99.5%,,88.4%,97.1%,97.8%,92.9%,108%,97.3,118%,107%,116%,112%,100%,
Cc1cc(NC(=O)c2ccccc2)c(Cl)cc1N,107%,100%,86.6%,141%,98.8,,,47.9%,,,,95.9%,103%,97.5,107%,33.3%,119%,109%,102%,
Cc1cc(CO)c(O)c(CO)c1,106%,111%,90.9%,97.1%,103,96.8,95.5%,,21.4%,77.8%,91%,105%,101%,122,106%,108%,113%,,96.1%,
